# From paper PMC12350791
# Biological target: ACTR2 (UniProt P61160)
# Experiment: cross-linking mass spectrometry
# Conditions: DSBSO, in cells or nuclear extract, not told apart
# Sequence of DDX39B, Q13838 (Q13838 whole entry): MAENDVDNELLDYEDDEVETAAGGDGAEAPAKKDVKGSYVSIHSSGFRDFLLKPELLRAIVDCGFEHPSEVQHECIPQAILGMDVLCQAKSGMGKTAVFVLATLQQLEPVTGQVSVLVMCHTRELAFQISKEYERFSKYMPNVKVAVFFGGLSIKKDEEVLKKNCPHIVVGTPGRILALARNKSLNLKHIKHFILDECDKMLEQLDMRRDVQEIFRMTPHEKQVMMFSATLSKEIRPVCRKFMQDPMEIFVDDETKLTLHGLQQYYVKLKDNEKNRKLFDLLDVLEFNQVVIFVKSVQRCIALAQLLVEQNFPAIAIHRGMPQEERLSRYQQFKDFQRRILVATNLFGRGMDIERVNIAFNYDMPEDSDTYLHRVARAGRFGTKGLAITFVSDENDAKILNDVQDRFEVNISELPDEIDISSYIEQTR
# Sequence of DDX39A, O00148 (O00148 whole entry): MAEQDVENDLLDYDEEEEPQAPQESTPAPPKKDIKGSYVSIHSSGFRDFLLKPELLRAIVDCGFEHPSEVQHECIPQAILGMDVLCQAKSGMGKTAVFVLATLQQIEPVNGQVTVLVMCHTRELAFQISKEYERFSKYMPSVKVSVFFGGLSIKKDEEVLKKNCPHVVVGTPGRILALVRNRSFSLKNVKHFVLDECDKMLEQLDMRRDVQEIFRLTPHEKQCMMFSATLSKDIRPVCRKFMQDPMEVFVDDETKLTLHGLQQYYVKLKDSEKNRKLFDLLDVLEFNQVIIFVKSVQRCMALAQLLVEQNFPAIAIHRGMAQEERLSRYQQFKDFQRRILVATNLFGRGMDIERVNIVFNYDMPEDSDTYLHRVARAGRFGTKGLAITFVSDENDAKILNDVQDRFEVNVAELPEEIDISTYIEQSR
# Sequence of ERH, P84090 (P84090 whole entry): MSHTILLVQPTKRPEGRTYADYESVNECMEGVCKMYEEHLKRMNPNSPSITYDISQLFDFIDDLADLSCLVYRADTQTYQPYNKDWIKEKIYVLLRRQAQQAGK
row,Substance,cross-linked residues
1,"ARPC4, P59998",K44 - K322
2,"ARPC1B, O15143",K49 - K219
3,"ARPC3, O15145",K61 - K46
4,"ACTR3, P61158",K348 - K46

# Biological target: CHTOP (UniProt Q9Y3Y2)
# Experiment: cross-linking mass spectrometry
# Conditions: DSBSO, in cells or nuclear extract, not told apart
# Sequence of CHTOP (Q9Y3Y2 whole entry): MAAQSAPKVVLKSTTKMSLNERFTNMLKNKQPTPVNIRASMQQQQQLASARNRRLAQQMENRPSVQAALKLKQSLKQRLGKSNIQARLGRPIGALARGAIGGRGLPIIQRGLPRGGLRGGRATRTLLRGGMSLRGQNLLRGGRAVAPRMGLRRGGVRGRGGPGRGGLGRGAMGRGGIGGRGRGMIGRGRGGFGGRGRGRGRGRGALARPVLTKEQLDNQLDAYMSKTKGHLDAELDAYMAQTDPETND
row,Substance,cross-linked residues
1,"DDX39A, O00148",K187 - K226
2,"DDX39B, Q13838",K188 - K226
3,"ERH, P84090",K90 - K30
